“And” between values parts separate entries of the source, which are not always exact repeats. Equal values may be shown once. Results filed as inconclusive are left out. A structure can be active in one record and inactive in another. The source made the active and inactive calls. The calls were made as follows, unless noted: active = hit-call score of the fitted dose curve at least 0.9, where 1 is the maximum; inactive = score below 0.9.
Columns and labels:
[1] = read-out: Monocyte Chemoattractant Protein-1 (MCP1), CCL2 (gene 6347); assay: BSK_LPS_MCP1: BioMAP Diversity Plus: LPS Assay for Monocyte Chemoattractant Protein-1 (MCP1) Biomarker Activity (AID 2283081); conditions: primary human HUVEC with PBMC; actives raise or lower the signal;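 as to AC50: secreted MCP-1 protein quantified by ELISA in culture supernatant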
Outline: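 ELISA read-out of MCP-1 after 24 h chemical dosing of a human umbilical vein endothelial cell/peripheral blood mononuclear cell co-culture stimulated with LPS. Gain or loss of signal fitted relative to DMSO controls.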

[2] = BSK_LPS_PGE2: BioMAP Diversity Plus: LPS Assay for Prostaglandin E2 (PGE2) Biomarker Activity (AID 2283082); conditions: primary human HUVEC with PBMC; actives raise or lower the signal;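 as to AC50: secreted prostaglandin E2 measured by ELISA in LPS-stimulated co-culture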
Outline: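 LPS-activated HUVEC/PBMC co-culture; cmpd dosed, 24 h; PGE2 by ELISA; bidirectional fit vs DMSO; SRB (0.1%, TCA-fixed, 560 nm) in parallel plates for overt cytotox.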

[3] = read-out: Macrophage colony-stimulating factor (MCSF), CSF1 (gene 1435); assay: BSK_LPS_MCSF: BioMAP Diversity Plus: LPS Assay for Macrophage colony-stimulating factor (MCSF) Biomarker Activity (AID 2283083); conditions: primary human HUVEC with PBMC; actives raise or lower the signal
Outline: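 HUVEC + PBMC co-culture (human primary), 24 h post-dose; M-CSF by ELISA; gain/loss of signal fitted bidirectionally vs DMSO baseline.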

[4] = read-out: Tissue Factor, F3 (gene 2152); assay: BSK_LPS_TissueFactor: BioMAP Diversity Plus: LPS Assay for Tissue Factor Biomarker Activity (AID 2283084); conditions: primary human HUVEC with PBMC; actives raise or lower the signal
Outline: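 HUVEC/PBMC co-culture, LPS-activated; CD142 ELISA read 24 h post-dose; bidirectional curve fit vs DMSO negative control.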

[5] = read-out: Tumor necrosis factor (Homo sapiens) (UniProt P01375); assay: BSK_LPS_TNFa: BioMAP Diversity Plus: LPS Assay for Tumour Necrosis Factor alpha (TNFa) Biomarker Activity (AID 2283085); conditions: primary human HUVEC with PBMC; actives raise or lower the signal
Outline: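 Read-out is ELISA of TNFa in primary human endothelial cell–PBMC co-cultures at 24 h after compound. Activity in either direction was fitted against DMSO.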

[6] = read-out: Vascular cell adhesion molecule 1 (VCAM1), VCAM1 (gene 7412); assay: BSK_LPS_VCAM1: BioMAP Diversity Plus: LPS Assay for Vascular cell adhesion molecule 1 (VCAM1) Biomarker Activity (AID 2283086); conditions: primary human HUVEC with PBMC; actives raise or lower the signal
Outline: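 HUVEC + PBMC co-culture, LPS system; compound 24 h; VCAM-1 by ELISA; bidirectional fit vs DMSO control; parallel SRB (0.1%, TCA-fixed, 560 nm) for cytotoxicity.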

[7] = read-out: CD40, CD40 (gene 958); assay: BSK_SAg_CD40: BioMAP Diversity Plus: SAg Assay for CD40 Biomarker Activity (AID 2283088); conditions: primary human HUVEC with PBMC; actives raise or lower the signal
Outline: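 HUVEC/PBMC co-culture, 24 h post-dose; CD40 by ELISA, fluorescence intensity; bidirectional fit vs DMSO negative control.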

[8] = read-out: CD69, CD69 (gene 969); assay: BSK_SAg_CD69: BioMAP Diversity Plus: SAg Assay for CD69 Biomarker Activity (AID 2283089); conditions: primary human HUVEC with PBMC; actives raise or lower the signal;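 as to AC50: cell surface CD69 protein quantified by ELISA with fluorescence detection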
Outline: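 Values derive from bidirectional fitting relative to DMSO vehicle. Cells: umbilical vein endothelium plus peripheral blood mononuclear cells, treated 24 h before fluorescent ELISA for CD69.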

[9] = read-out: Monocyte Chemoattractant Protein-1 (MCP1), CCL2 (gene 6347); assay: BSK_SAg_MCP1: BioMAP Diversity Plus: SAg Assay for Monocyte Chemoattractant Protein-1 (MCP1) Biomarker Activity (AID 2283090); conditions: primary human HUVEC with PBMC; actives raise or lower the signal
Outline: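 MCP-1 levels in the endothelial–PBMC SAg co-culture were quantified by ELISA at 24 h post-dosing; both increases and decreases versus DMSO scored. Cytotoxicity monitored by SRB total protein in parallel cultures.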

[10] = read-out: E-selectin (Homo sapiens) (UniProt P16581); assay: BSK_SAg_Eselectin: BioMAP Diversity Plus: SAg Assay for Eselectin Biomarker Activity (AID 2283091); conditions: primary human HUVEC with PBMC; actives raise or lower the signal
Outline: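 E-selectin ELISA readout at 24 h post-dosing in human umbilical vein endothelial cell/PBMC co-culture; gain or loss of signal fitted relative to DMSO baseline.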

[11] = read-out: Monokine induced gamma interferon (MIG), CXCL9 (gene 4283); assay: BSK_SAg_MIG: BioMAP Diversity Plus: SAg Assay for Monokine induced gamma interferon (MIG) Biomarker Activity (AID 2283092); conditions: primary human HUVEC with PBMC; actives raise or lower the signal
Outline: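 Values reflect bidirectional fitting of ELISA-measured MIG against DMSO vehicle, taken 24 h after dosing of a co-culture of human umbilical vein endothelial cells and peripheral blood mononuclear cells.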

[12] = read-out: Interleukin-8 (IL8), CXCL8 (gene 3576); assay: BSK_SAg_IL8: BioMAP Diversity Plus: SAg Assay for Interleukin-8 (IL8) Biomarker Activity (AID 2283094); conditions: primary human HUVEC with PBMC; actives raise or lower the signal
Outline: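 ELISA read-out of IL-8 in a primary human vascular co-culture (umbilical vein endothelium plus PBMC), taken 24 h after compound addition. Values derive from bidirectional fits against DMSO negative controls.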

[13] = BSK_SAg_Proliferation: Cell Proliferation Assessment in the BioMAP Diversity Plus: SAg Assay (AID 2283095); conditions: primary human HUVEC with PBMC;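 also: relative cell number as total protein by SRB absorbance in sub-confluent culture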
Outline: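 Cells (endothelium plus PBMC, human primary) were dosed with chemical, cultured 96 h, fixed in 10% TCA and stained with 0.1% SRB. Absorbance at 560 nm gave relative protein, fitted bidirectionally relative to DMSO.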

[14] = BSK_SAg_SRB: Viability Assessment in the BioMAP Diversity Plus: SAg Assay (AID 2283096); conditions: primary human HUVEC with PBMC;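 also: cells read one day after compound addition; hits may be either gain or loss of signal compared with DMSO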
Outline: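 Total protein by sulforhodamine B staining, 24 h after dosing, in HUVEC–PBMC co-culture; DMSO-referenced bidirectional fitting.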

[15] = read-out: CD38, CD38 (gene 952); assay: BSK_SAg_CD38: BioMAP Diversity Plus: SAg Assay for CD38 Biomarker Activity (AID 2283087); conditions: primary human HUVEC with PBMC; actives raise or lower the signal
Outline: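 Human HUVEC plus PBMC co-culture stimulated with superantigen; CD38 measured by ELISA 24 h after chemical dosing. Fluorescence read-out, bidirectional fit against DMSO; cytotoxicity tracked in parallel by SRB and Alamar Blue.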

[16] = BSK_SAg_PBMCCytotoxicity: PBMC Cytotoxicity Assessment in the BioMAP Diversity Plus: SAg Assay (AID 2283093); conditions: primary human HUVEC with PBMC;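 also: PBMC viability measured as Alamar Blue reduction fluorescence at 546/580 nm; fitted both ways against DMSO so a hit may be loss or gain of signal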;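 as to AC50: PBMC superantigen activated with SEB plus TSST-1 one hour after compound addition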
Outline: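 Compound added to 75,000 PBMC/well for 1 h; SEB and TSST-1 then added at 20 ng/mL final each; 90 h incubation; Alamar Blue 6 h; read 546/580 nm ex/em. Activity fitted bidirectionally relative to DMSO baseline.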

[17] = target: human CYP2D6, CYP2D6 (gene 1565) (UniProt P10635); assay: NVS_ADME_hCYP2D6: NovaScreen (NVS) CYP450-related Enzyme Activity (ADME) Assay for human CYP2D6 (AID 2283107; active = hit-call score of the fitted dose curve at least 0.9, where 1 is the maximum)
Outline: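 Fluorescence intensity read 1 h post-dosing; insect-cell-expressed recombinant protein with fluorogenic substrate, no cells. Activity is scored as signal loss relative to acetonitrile baseline, first at a single 10 uM concentration in duplicate, then as concentration series for confirmed actives.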

[18] = target: human CYP2C9, CYP2C9 (gene 1559) (UniProt P11712); assay: NVS_ADME_hCYP2C9: NovaScreen (NVS) CYP450-related Enzyme Activity (ADME) Assay for human CYP2C9 (AID 2283108; active = hit-call score of the fitted dose curve at least 0.9, where 1 is the maximum)
Outline: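 Fluorescence readout of CYP2C9 activity (SF9-expressed human enzyme) at 0.75 h. The primary screen used 10 uM in duplicate, with concentration-response follow-up for actives; acetonitrile was the negative control.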

Measured: AC50

Sequence of Tumor necrosis factor (Homo sapiens) (P01375 whole entry, looked up): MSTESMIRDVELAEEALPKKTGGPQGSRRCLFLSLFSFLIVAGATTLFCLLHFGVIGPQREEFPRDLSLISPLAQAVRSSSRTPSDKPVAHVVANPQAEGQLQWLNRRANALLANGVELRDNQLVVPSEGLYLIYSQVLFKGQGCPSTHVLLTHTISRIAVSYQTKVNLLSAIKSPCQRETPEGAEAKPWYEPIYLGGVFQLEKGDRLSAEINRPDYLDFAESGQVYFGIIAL
Sequence of E-selectin (Homo sapiens) (P16581 whole entry, looked up): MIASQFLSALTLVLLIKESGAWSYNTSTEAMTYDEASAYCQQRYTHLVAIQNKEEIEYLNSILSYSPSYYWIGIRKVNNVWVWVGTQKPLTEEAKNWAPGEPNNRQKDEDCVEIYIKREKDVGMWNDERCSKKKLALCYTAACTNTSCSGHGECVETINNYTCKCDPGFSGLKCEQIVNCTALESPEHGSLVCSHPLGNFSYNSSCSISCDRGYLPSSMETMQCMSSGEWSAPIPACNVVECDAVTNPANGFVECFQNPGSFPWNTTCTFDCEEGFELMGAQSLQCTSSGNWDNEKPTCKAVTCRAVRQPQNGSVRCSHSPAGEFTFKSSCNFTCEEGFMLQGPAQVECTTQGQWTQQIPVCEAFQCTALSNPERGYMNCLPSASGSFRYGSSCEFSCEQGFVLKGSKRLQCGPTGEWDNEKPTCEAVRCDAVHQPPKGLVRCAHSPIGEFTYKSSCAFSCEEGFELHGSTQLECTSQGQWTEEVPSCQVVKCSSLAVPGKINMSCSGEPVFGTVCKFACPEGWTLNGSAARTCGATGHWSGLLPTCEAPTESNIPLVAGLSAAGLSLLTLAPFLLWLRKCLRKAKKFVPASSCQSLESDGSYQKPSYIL
Sequence of human CYP2D6, CYP2D6 (gene 1565) (P10635 whole entry, looked up): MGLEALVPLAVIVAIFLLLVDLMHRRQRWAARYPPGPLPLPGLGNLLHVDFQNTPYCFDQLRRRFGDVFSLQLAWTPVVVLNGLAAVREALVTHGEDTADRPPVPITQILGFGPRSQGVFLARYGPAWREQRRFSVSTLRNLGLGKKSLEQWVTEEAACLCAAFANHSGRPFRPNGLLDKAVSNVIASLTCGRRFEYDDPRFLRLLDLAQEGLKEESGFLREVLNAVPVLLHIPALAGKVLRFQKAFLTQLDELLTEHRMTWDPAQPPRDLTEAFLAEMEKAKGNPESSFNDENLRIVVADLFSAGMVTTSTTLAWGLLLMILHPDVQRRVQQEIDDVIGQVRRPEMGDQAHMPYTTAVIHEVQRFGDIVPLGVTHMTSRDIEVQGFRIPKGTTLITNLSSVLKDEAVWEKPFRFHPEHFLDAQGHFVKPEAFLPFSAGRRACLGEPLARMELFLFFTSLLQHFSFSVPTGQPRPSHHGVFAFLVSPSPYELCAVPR
Sequence of human CYP2C9, CYP2C9 (gene 1559) (P11712 whole entry, looked up): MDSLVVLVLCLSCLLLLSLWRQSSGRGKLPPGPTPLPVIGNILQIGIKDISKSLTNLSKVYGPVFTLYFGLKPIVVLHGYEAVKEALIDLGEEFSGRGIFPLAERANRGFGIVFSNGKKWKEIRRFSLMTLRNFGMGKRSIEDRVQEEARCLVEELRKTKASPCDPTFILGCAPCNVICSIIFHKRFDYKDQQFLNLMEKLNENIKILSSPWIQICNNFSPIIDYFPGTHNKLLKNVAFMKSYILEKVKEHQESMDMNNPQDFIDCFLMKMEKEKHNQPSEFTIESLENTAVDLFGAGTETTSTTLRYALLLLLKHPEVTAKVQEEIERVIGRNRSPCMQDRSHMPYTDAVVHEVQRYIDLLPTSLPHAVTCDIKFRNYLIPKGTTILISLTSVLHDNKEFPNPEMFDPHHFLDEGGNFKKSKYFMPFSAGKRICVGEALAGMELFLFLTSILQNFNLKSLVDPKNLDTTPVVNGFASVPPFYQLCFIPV

FC(F)(F)C(F)(F)C(F)(F)C(F)(F)CCI
active: [13] 30 µM
inactive: [1] | [2] | [3] | [4] | [5] | [6] | [7] | [8] | [9] | [10] | [11] | [12] | [14]

CCc1ccc(C(c2ccc(CC)cc2)C(Cl)Cl)cc1
active: [1] 31.4 µM | [2] 158 nM | [3] 20 µM | [5] 29.9 µM | [15] 27.7 µM | [7] 28.9 µM | [8] 15.1 µM | [9] 31.8 µM | [10] 26 µM | [11] 33.6 µM | [13] 8.44 µM | [14] 29.1 µM
inactive: [4] | [12]

O=C(O)C(F)(F)C(F)(F)C(F)(F)C(F)(F)C(F)(F)C(F)(F)C(F)(F)C(F)(F)Cl
active: [2] 21.9 µM and 22 µM | [3] 19.4 µM | [15] 50.4 µM and 30 µM | [7] 38.2 µM and 45.9 µM | [8] 30 µM and 45 µM | [9] 45.9 µM and 50.4 µM | [12] 48.8 µM and 50.1 µM | [13] 54.5 µM | [14] 48.1 µM and 45.1 µM
inactive: [1] | [3] | [4] | [5] | [10] | [11] | [13]

O=C(O)C(F)(F)C(F)(F)C(F)(F)C(F)(F)C(F)(F)C(F)(F)C(F)(F)C(F)(F)C(F)(F)C(F)(F)C(F)(F)C(F)(F)F
active: [3] 20.4 µM and 21.6 µM | [7] 21.1 µM and 16.7 µM
inactive: [1] | [2] | [4] | [5] | [6] | [8] | [9] | [10] | [11] | [16] | [12] | [13] | [14]

CO[Si](OC)(c1ccccc1)c1ccccc1
inactive: [1] | [2] | [3] | [4] | [5] | [15] | [7] | [8] | [9] | [10] | [11] | [12] | [14]
active: [16] 33.8 µM | [13] 20 µM

FC(F)(F)C(F)(F)C(F)(F)C(F)(F)C(F)(F)C(F)(F)C(F)(F)C(F)(F)F
inactive: [1] | [2] | [3] | [4] | [5] | [15] | [7] | [8] | [9] | [10] | [11] | [16] | [12] | [13] | [14]

FC(F)(F)C(F)(F)C(F)(F)C(F)(F)C(F)(F)C(F)(F)C(F)(F)Br
inactive: [1] | [2] | [3] | [4] | [5] | [15] | [7] | [8] | [9] | [10] | [11] | [16] | [12] | [13] | [14]

CCCCCCC(C)OC(=O)CCCCC(=O)OC(C)CCCCCC (stereo not given)
inactive: [1] | [2] | [3] | [4] | [6] | [15] | [7] | [8] | [9] | [10] | [11] | [12] | [13] | [14]
active: [5] 25.3 µM

C=C(C)C(=O)OCCC(F)(F)C(F)(F)C(F)(F)C(F)(F)C(F)(C(F)(F)F)C(F)(F)F
inactive: [1] | [2] | [3] | [4] | [5] | [7] | [8] | [9] | [10] | [11] | [16] | [12] | [13] | [14]

Nc1ccc([N+](=O)[O-])cc1O
active: [17] 3.87 µM | [18] 3.74 µM
inactive: [1] | [2] | [3] | [4] | [5] | [7] | [8] | [9] | [10] | [11] | [16] | [12] | [13] | [14]

Oc1ccc(Nc2ccccc2)cc1
active: [2] 668 nM | [6] 20 µM | [7] 8.57 µM | [8] 14 µM | [9] 20 µM | [10] 25.1 µM | [13] 3.84 µM | [18] 0.451 µM
inactive: [1] | [3] | [4] | [5] | [11] | [12] | [14] | [17]
